The results in this text go back to PubChem BioAssay (NCI).

Test systems include DU-145 prostate; K-562 leukemia; MALME-3M melanoma; MDA-MB-231 breast; RXF 393 renal; SF-268 CNS; SF-295 CNS; SF-539 CNS; UACC-257 melanoma; M14 melanoma; HCT-15 colon; HT29 colon; SNB-75 CNS; SNB-19 CNS; U251 CNS; PC-3 prostate; SK-MEL-5 melanoma; UACC-62 melanoma; LOX IMVI melanoma; SK-MEL-28 melanoma.
What all share (test): NCI-60 one-dose screen, 48 h (100 = growth as untreated, 0 = no growth, -100 = all killed)
Conditions in all cases: 10 µM unless noted

The structures appear in SMILES notation. This is part of a sample that, as a whole, favours compounds with a hit. Of some 83,000 tested, about 20% had one in any assay.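 How to read the values: 0–100, growth inhibition (40 = 60% inhibited); 0, no net growth; -100 to 0, cell death (-40 = 40% of starting cells died; -100 = all dead).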 Unmarked numbers belong to inactive results. Active and inactive are the calls of the source. Rule for the calls: active = growth percent below 10; inactive = the rest.

`Fc1ccc(Cn2cc(CSc3nc4ccccc4o3)nn2)cc1`: the growth is 108% in the experiment with DU-145 prostate; 95.3% with K-562 leukemia; 107% in the experiment with MALME-3M melanoma; 97.1% in the experiment on MDA-MB-231 breast; 105% in the experiment with RXF 393 renal; 95.4% in the experiment on SF-268 CNS. In addition, the growth with SF-295 CNS is 97%; in the experiment with SF-539 CNS it was 100%; in the experiment on UACC-257 melanoma, 105%; in the experiment with M14 melanoma it was 97%; in the experiment with HCT-15 colon it was 104%; in the experiment on HT29 colon, 99.8%. Also, the growth with SNB-75 CNS is 92.2%; in the experiment with SNB-19 CNS it was 92.5%; in the experiment on U251 CNS, 105%; in the experiment with PC-3 prostate it was 98.3%; in the experiment with SK-MEL-5 melanoma, 110%; with UACC-62 melanoma it was 84.3%. The growth was 107% in the experiment on LOX IMVI melanoma and 98.9% in the experiment on SK-MEL-28 melanoma.

In the case of `CCOC(=O)c1cnc2c(N=Nc3ccc(OC)cc3)c(N)nn2c1N`, the growth in the experiment with DU-145 prostate is 102%; with K-562 leukemia it was 107%; in the experiment with MALME-3M melanoma, 106%; in the experiment on MDA-MB-231 breast it was 101%; in the experiment with RXF 393 renal it was 113%; in the experiment on SF-268 CNS, 94.2%. Further, the growth is 102% in the experiment on SF-295 CNS; 110% in the experiment on SF-539 CNS; 103% in the experiment with UACC-257 melanoma; 110% in the experiment with M14 melanoma; 102% in the experiment with HCT-15 colon; 99.3% with HT29 colon. Moreover, the growth with SNB-75 CNS is 106%; in the experiment with SNB-19 CNS it was 98.6%; in the experiment with U251 CNS it was 105%; in the experiment with PC-3 prostate, 98.7%; in the experiment on SK-MEL-5 melanoma it was 96.2%; with UACC-62 melanoma it was 97.3%. Also, the growth in the experiment with LOX IMVI melanoma is 110%; in the experiment on SK-MEL-28 melanoma, 114%.

In the case of `COc1cc(/C=C/C(=O)c2ccc(-n3cc(CN4CCN(c5cc6c(cc5F)c(=O)c(C(=O)O)cn6C5CC5)CC4)nn3)cc2)ccc1O`, the growth in the experiment with DU-145 prostate was 77.5%; in the experiment with K-562 leukemia it was 40.5%; in the experiment on MALME-3M melanoma it was 94.5%; with MDA-MB-231 breast it was 73.6%; in the experiment with RXF 393 renal, 70.9%; with SF-268 CNS, 56.4%. Also, the growth with SF-295 CNS is 80.2%; with SF-539 CNS, 60.1%; with UACC-257 melanoma, 87.7%; with M14 melanoma, 79%; with HCT-15 colon it was 71.7%; with HT29 colon, 53.3%. For the same compound, the growth in the experiment on SNB-75 CNS is 89.2%; with SNB-19 CNS it was 53.8%; in the experiment on U251 CNS it was 34.3%; in the experiment with PC-3 prostate, 74%; in the experiment with SK-MEL-5 melanoma, 78.7%; in the experiment with UACC-62 melanoma, 61.2%. For the same compound, the growth with LOX IMVI melanoma is 36.9%; with SK-MEL-28 melanoma it was 95.8%.

Take `S=C(c1ccc2c(c1)OCO2)N1CCN(c2cccc(Cl)c2)CC1`: the growth in the experiment with DU-145 prostate is -0.195% (active); with K-562 leukemia, 29%; in the experiment with MALME-3M melanoma, 40.7%; with MDA-MB-231 breast it was 36.2%; in the experiment with RXF 393 renal it was 42.1%; in the experiment on SF-268 CNS, 41%. Moreover, the growth in the experiment with SF-295 CNS was 9.3% (active); with SF-539 CNS, -4.83% (active); with UACC-257 melanoma, 54%; in the experiment on M14 melanoma it was 13.5%; with HCT-15 colon, 24.1%; with HT29 colon, 4.72% (active). The growth in the experiment on SNB-75 CNS is 12.5%; with SNB-19 CNS, 40.4%; in the experiment with U251 CNS, 28.5%; in the experiment on PC-3 prostate, 15.9%; in the experiment with SK-MEL-5 melanoma, -10.8% (active); with UACC-62 melanoma it was 25.4%. The growth in the experiment on LOX IMVI melanoma was 45.4%; with SK-MEL-28 melanoma, 53.5%.

`CN(CCCNC(=O)Cc1ccc2ccc3cccc4ccc1c2c34)CCCNc1cc(-c2ccc3ccccc3c2)nc2ccccc12`: the growth with DU-145 prostate was -90.7% (active); in the experiment on K-562 leukemia, -82.8% (active); with MALME-3M melanoma, -57.7% (active); with MDA-MB-231 breast, -75.2% (active); with RXF 393 renal, -24.1% (active); with SF-268 CNS, -77.6% (active). The growth in the experiment on SF-295 CNS was -36% (active); in the experiment with SF-539 CNS, -96.1% (active); in the experiment on UACC-257 melanoma, -70% (active); in the experiment with M14 melanoma it was -74.4% (active); in the experiment with HCT-15 colon it was -69% (active); with HT29 colon, -80.8% (active). Also, the growth is -94.6% (active) in the experiment on SNB-75 CNS; -82.8% (active) with SNB-19 CNS; -49.3% (active) in the experiment with U251 CNS; -87.5% (active) with PC-3 prostate; -93.1% (active) in the experiment on SK-MEL-5 melanoma; -51.6% (active) in the experiment with UACC-62 melanoma. For the same compound, the growth is -54% (active) in the experiment with LOX IMVI melanoma and -85.7% (active) in the experiment with SK-MEL-28 melanoma.

Consider `C=C1C(=O)O[C@H]2[C@H]1CC/C(COC(=O)/C=C\C(=O)NCc1ccc(Cn3c(=O)sn(CCCCC)c3=O)cc1)=C\CC[C@@]1(C)O[C@@H]21`, for which the growth was 49.2% in the experiment with DU-145 prostate; 12.6% in the experiment on K-562 leukemia; 52.4% in the experiment with MALME-3M melanoma; 71.4% with MDA-MB-231 breast; 74.9% in the experiment on RXF 393 renal; 92.5% in the experiment on SF-268 CNS. Further, the growth was 101% in the experiment on SF-295 CNS; 78.7% in the experiment on SF-539 CNS; 75.8% with UACC-257 melanoma; 43.9% with M14 melanoma; 38.8% with HCT-15 colon; 41.3% in the experiment on HT29 colon. The growth is 110% with SNB-75 CNS; 94.8% in the experiment on SNB-19 CNS; 84.4% in the experiment on U251 CNS; 81.9% in the experiment with PC-3 prostate; 106% in the experiment with SK-MEL-5 melanoma; 70.1% in the experiment on UACC-62 melanoma. Moreover, the results for the growth in the experiment on LOX IMVI melanoma and with SK-MEL-28 melanoma were 62.6% and 91.1%, respectively.

As to `C=Cc1cnc(Nc2ccc(OC)cc2)nc1NCCCNC(=O)C1CCC1`, the growth in the experiment on DU-145 prostate is 46.3%; in the experiment with K-562 leukemia, 34.3%; in the experiment with MALME-3M melanoma, 52.5%; with MDA-MB-231 breast, -6.62% (active); in the experiment with RXF 393 renal, -1.29% (active); in the experiment on SF-268 CNS, 28.5%. In addition, the growth in the experiment on SF-295 CNS was 59.6%; with SF-539 CNS, 22%; in the experiment on UACC-257 melanoma, 70.5%; in the experiment with M14 melanoma, 46.8%; with HCT-15 colon it was 35.7%; in the experiment on HT29 colon it was 8.04% (active). Moreover, the growth was -5.11% (active) in the experiment on SNB-75 CNS; 57.5% with SNB-19 CNS; 29% with U251 CNS; 64.2% in the experiment on PC-3 prostate; 37.5% in the experiment with SK-MEL-5 melanoma; 82.3% in the experiment on UACC-62 melanoma. Besides, the growth in the experiment with LOX IMVI melanoma is 20.4%; in the experiment on SK-MEL-28 melanoma it was 80.3%.
